Here are results for 14 molecules from PubChem BioAssay (NCI).

Test systems include NCI-H23 lung; NCI-H226 lung; NCI-H322M lung; HOP-62 NSCLC; NCI-H460 lung; NCI-H522 lung; A549/ATCC NSCLC; 786-0 renal; COLO 205 colon; DU-145 prostate.
What all share (assay): NCI-60 one-dose screen, 48 h (100 = growth as untreated, 0 = no growth, -100 = all killed)
Common to all, as to conditions: 10 µM unless noted

This is part of a sample that, as a whole, favours compounds with a hit. Of some 83,000 tested, about 20% had one in any assay.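 How to read the values: 0–100, growth inhibition (40 = 60% inhibited); 0, no net growth; -100 to 0, cell death (-40 = 40% of starting cells died; -100 = all dead).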 Unmarked numbers belong to inactive results. Calls of active or inactive are those of the source. How the source made its calls: active means growth percent below 10; inactive means the rest.

In the case of `O=C(Nc1ccc(Cl)cc1Cl)Nc1ccc(-c2cccnc2)cc1N1CCC(CO)CC1`, the growth is 29% in the test with NCI-H23 lung; 55.4% in the test with NCI-H226 lung; 61.5% in the test on NCI-H322M lung; 42% in the test with HOP-62 NSCLC; 35.1% in the test with NCI-H460 lung; 53.4% in the test with NCI-H522 lung. Besides, the growth in the test with A549/ATCC NSCLC is 27.2%; with 786-0 renal, 52.3%; with COLO 205 colon, 16.1%; in the test on DU-145 prostate it was 54.2%.

On to `Cc1cc(C(C)(C)C)cc(C)c1CC1=NCCN1`, for which the growth in the test on NCI-H23 lung was 99%; with NCI-H226 lung, 89.2%; in the test on NCI-H322M lung, 102%; in the test on HOP-62 NSCLC it was 109%; in the test on NCI-H460 lung, 118%; in the test on NCI-H522 lung, 106%. The growth with A549/ATCC NSCLC is 104%; in the test on 786-0 renal, 96.9%; with COLO 205 colon, 92.6%; in the test on DU-145 prostate, 107%.

`CC(c1cc(Cl)ccc1O)c1cc(Cl)ccc1O`: the growth in the test with NCI-H23 lung is 17.9%; in the test on NCI-H226 lung, 82.5%; in the test with NCI-H322M lung, 80%; with HOP-62 NSCLC it was 84.3%; in the test with NCI-H460 lung it was 15.7%; in the test on NCI-H522 lung it was -39.3% (active). Further, the growth with A549/ATCC NSCLC is 29.3%; in the test on 786-0 renal, 90%; in the test with COLO 205 colon, 41.2%; in the test with DU-145 prostate, 50.7%.

As for `COC1CC2CCC(C)C(O)(O2)C(=O)C(=O)N2CCCCC2C(=O)OC(C(C)CC2CCC(O)C(OC)C2)CC(=O)C(C)C=C(C)C(O)C(OC)C(=O)C(C)CC(C)/C=C/C=C/C=C1C` (stereo not given), the growth was 49.2% in the test on NCI-H23 lung; 48.6% with NCI-H226 lung; 39.4% with NCI-H322M lung; 51.3% in the test on HOP-62 NSCLC; 43.1% with NCI-H460 lung; 42.7% in the test on NCI-H522 lung. The growth in the test on A549/ATCC NSCLC is 36.8%; in the test on 786-0 renal, 43%; in the test on COLO 205 colon, 64.7%; in the test with DU-145 prostate, 42%.

For `O=C1CN(CO)C(=O)CN1CO`, the growth is 103% with NCI-H23 lung; 113% in the test on NCI-H226 lung; 100% with NCI-H322M lung; 106% with HOP-62 NSCLC; 104% with NCI-H460 lung; 98.9% in the test with NCI-H522 lung. Moreover, the growth is 103% in the test with A549/ATCC NSCLC, 105% in the test on 786-0 renal, 116% in the test with COLO 205 colon and 114% with DU-145 prostate.

Turning to `Cc1nnc(Nc2ccc(NC(=O)Nc3ccc(Cl)cc3)cc2)c2ccccc12`, the growth is 48.8% in the test with NCI-H23 lung; 71.9% in the test with NCI-H226 lung; 47.8% in the test on NCI-H322M lung; 4.62% (active) with HOP-62 NSCLC; 26.1% in the test with NCI-H460 lung; 30.3% in the test on NCI-H522 lung. Further, the growth is 26.4% with A549/ATCC NSCLC, -27.8% (active) in the test on 786-0 renal, 28.2% in the test on COLO 205 colon and 57.8% in the test on DU-145 prostate.

Take `CCOC(=O)c1c(C)nc(C)c(C(=O)OCC)c1-c1cccnc1`: the growth was 101% in the test on NCI-H23 lung; 106% in the test with NCI-H226 lung; 108% in the test with NCI-H322M lung; 94.6% with HOP-62 NSCLC; 101% in the test on NCI-H460 lung; 95.8% in the test on NCI-H522 lung. Moreover, the growth in the test with A549/ATCC NSCLC is 103%; with 786-0 renal, 94.5%; in the test on COLO 205 colon it was 101%; in the test on DU-145 prostate it was 116%.

In the case of `OCc1nnn(-c2ccccc2)c1CO`, the growth is 112% with NCI-H23 lung; 114% in the test on NCI-H226 lung; 118% with NCI-H322M lung; 110% in the test on HOP-62 NSCLC; 116% in the test with NCI-H460 lung; 101% in the test with NCI-H522 lung. Also, the growth in the test on A549/ATCC NSCLC was 110%; in the test on 786-0 renal it was 105%; in the test on COLO 205 colon, 159%; in the test with DU-145 prostate it was 113%.

Take `COc1cc(C2CC(c3ccc(C)cc3)=NN2C(C)=O)ccc1Oc1ccnc2cc(Cl)ccc12` (stereo not given): the growth in the test on NCI-H23 lung is 59.9%; in the test with NCI-H226 lung, 45.4%; in the test with NCI-H322M lung, 79.9%; in the test on HOP-62 NSCLC, 16.4%; in the test on NCI-H460 lung, 32.3%; with NCI-H522 lung, 41.4%. The growth with A549/ATCC NSCLC was 68.7%; in the test on 786-0 renal, 21.9%; in the test on COLO 205 colon, 99.2%; in the test with DU-145 prostate, 74.8%.

Take `Cc1ccc([N+](=O)[O-])cc1NC(=O)Nc1cccc(F)c1`: the growth with NCI-H23 lung was 42.2%; with NCI-H226 lung it was 69.6%; with NCI-H322M lung, 98.3%; in the test with HOP-62 NSCLC, 99.4%; in the test on NCI-H460 lung, 47.2%; in the test with NCI-H522 lung, 31.4%. Also, the growth was 57.9% in the test with A549/ATCC NSCLC, 71.6% in the test on 786-0 renal, 138% in the test on COLO 205 colon and 84.6% with DU-145 prostate.

Take `O=C(O)c1ccc(NC(=O)c2cccc(Nc3ccnc(C(F)(F)F)c3)c2)cc1`: the growth in the test on NCI-H23 lung was 102%; in the test with NCI-H226 lung it was 99.8%; in the test on NCI-H322M lung, 101%; with HOP-62 NSCLC, 107%; with NCI-H460 lung it was 107%; with NCI-H522 lung, 87%. For the same molecule, the growth in the test on A549/ATCC NSCLC was 106%; in the test on 786-0 renal, 97.9%; in the test on COLO 205 colon it was 112%; in the test on DU-145 prostate it was 116%.

Take `CC(O)c1nc2c(c(=O)n(C)c(=O)n2C)n1C` (stereo not given): the growth is 114% in the test on NCI-H23 lung; 104% with NCI-H226 lung; 98.5% in the test on NCI-H322M lung; 85.5% with HOP-62 NSCLC; 107% with NCI-H460 lung; 90% with NCI-H522 lung. Further, the growth with A549/ATCC NSCLC was 91.2%; with 786-0 renal it was 105%; in the test with COLO 205 colon, 108%; in the test with DU-145 prostate, 122%.

On to `C=C(C[C@@](O)(C(=O)Oc1ccccc1)C(=O)C1CCCCC1)c1ccccc1`, for which the growth in the test with NCI-H23 lung was 103%; in the test with NCI-H226 lung, 108%; with NCI-H322M lung, 112%; in the test on HOP-62 NSCLC, 108%; in the test with NCI-H460 lung, 107%; in the test on NCI-H522 lung it was 91.8%. Besides, the growth in the test with A549/ATCC NSCLC was 92.2%; in the test on 786-0 renal, 98.9%; with COLO 205 colon, 120%; in the test on DU-145 prostate, 110%.

Regarding `C=C1c2c(C)nn(-c3ccc(C#CCOC4OC(CO)C(O)C(O)C4O)cc3)c2N(C)C23C[C@H]1C1(C)c4c(C)nn(-c5ccc(C#CCOC6OC(CO)C(O)C(O)C6O)cc5)c4N(C)C(C)(C[C@H]12)C3` (stereo not given in full), the growth was 12.4% with NCI-H23 lung; 23.4% with NCI-H226 lung; 1.68% (active) in the test on NCI-H322M lung; 3.61% (active) with HOP-62 NSCLC; -45.9% (active) in the test with NCI-H460 lung; -3.82% (active) with NCI-H522 lung. Moreover, the growth in the test with A549/ATCC NSCLC was 24.9%; with 786-0 renal it was 17.2%; in the test with COLO 205 colon, 8.45% (active); in the test with DU-145 prostate, 16.9%.
